For 20 compounds, growth inhibition, inhibition and outcome results are on record in PubChem BioAssay.

Test [1] is described as follows: antimalarial activity against Dd2 strain (AID 2302;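 active means growth inhibition above 50% at the single 2 µM test dose, taken to imply half-maximal potency below 2 µM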;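 further: 0% = DMSO untreated growth and 100% = chloroquine plus artemisinin killed control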). Particulars: P. falciparum Dd2 in RBCs, LDH growth readout, 72 h; at 2 µM; hits give high values.
Test [2] in a line: human hepatoma cell viability loss – ATP luminescence, cytotoxicity control for P. falciparum antimalarial project, primary screen (AID 2303;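 active means inhibition above 50%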;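 further: 0% = DMSO wells and 100% = digitonin-killed cells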). Particulars: HepG2 viability, 24-48 h, at 10 µM, hits give high values.
The target of test [3] is L-lactate dehydrogenase (Plasmodium falciparum (isolate CDC / Honduras)) (UniProt Q27743). As to the kind of experiment: PfLDH activity inhibition – cell lysate, 3D7 strain, counter-screen for P. falciparum growth inhibition project (AID 2304).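 Further: 0% = vehicle and 100% = reference inhibitor.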 Particulars: P. falciparum 3D7 crude extract, LDH APAD/NBT absorbance; at 2 µM; hits give high values. A general note: The purpose of a counterscreen is to sort out artefacts and off-target activity.
L-lactate dehydrogenase (Plasmodium falciparum (isolate CDC / Honduras)), sequence (Q27743 whole entry, looked up): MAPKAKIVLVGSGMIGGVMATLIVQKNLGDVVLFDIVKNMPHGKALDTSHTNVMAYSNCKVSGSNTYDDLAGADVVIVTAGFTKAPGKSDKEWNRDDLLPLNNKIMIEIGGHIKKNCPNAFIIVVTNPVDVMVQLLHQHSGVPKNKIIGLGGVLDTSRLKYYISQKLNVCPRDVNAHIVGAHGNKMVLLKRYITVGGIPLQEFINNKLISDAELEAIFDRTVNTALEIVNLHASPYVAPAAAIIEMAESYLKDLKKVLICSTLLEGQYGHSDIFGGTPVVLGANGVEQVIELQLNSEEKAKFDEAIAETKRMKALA

A short description of test [4]: inhibition of 3D7 malaria parasite growth – strain 3D7 (AID 2306).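 Further: 0% = DMSO wells and 100% = chloroquine plus artemisinin control wells.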 Particulars: P. falciparum 3D7 erythrocytic growth, LDH absorbance, 72 h; at 2 µM; hits give high values.
The target in test [5] is Calcium-dependent protein kinase 1 (Plasmodium falciparum (isolate 3D7)) (UniProt P62344). As to the kind of experiment: PfCDPK1 kinase inhibitors, biochemical, TCAMS library (AID 1159585; cut-off not given, nearly all actives have IC50 up to about 0.98 µM;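 further: inhibitors leave more ATP so luminescence rises with inhibition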). Particulars: recombinant PfCDPK1, Kinase-Glo ATP depletion luminescence. A general note: Kinase-Glo reads ATP consumption through a luciferase reaction.
Calcium-dependent protein kinase 1 (Plasmodium falciparum (isolate 3D7)), sequence (P62344 whole entry, looked up): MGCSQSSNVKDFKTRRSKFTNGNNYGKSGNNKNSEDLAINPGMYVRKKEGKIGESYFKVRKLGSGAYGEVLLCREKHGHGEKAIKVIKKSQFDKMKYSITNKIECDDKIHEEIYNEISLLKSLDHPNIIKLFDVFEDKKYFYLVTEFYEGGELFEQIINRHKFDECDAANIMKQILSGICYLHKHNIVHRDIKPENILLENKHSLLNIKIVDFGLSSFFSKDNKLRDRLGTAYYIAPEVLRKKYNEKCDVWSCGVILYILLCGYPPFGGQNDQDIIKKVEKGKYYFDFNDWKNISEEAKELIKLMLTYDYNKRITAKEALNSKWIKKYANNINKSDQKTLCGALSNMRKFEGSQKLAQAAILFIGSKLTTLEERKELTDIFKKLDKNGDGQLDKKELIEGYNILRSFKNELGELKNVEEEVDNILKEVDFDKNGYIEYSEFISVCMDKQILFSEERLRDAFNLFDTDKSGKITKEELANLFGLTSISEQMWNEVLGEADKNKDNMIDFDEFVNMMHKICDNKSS
Test [6] addresses Plasmodium falciparum protein kinase 6 (PK6, PF3D7_1337100) (UniProt Q8IDW1). As to the kind of experiment: PfPK6 kinase inhibitors, biochemical, TCAMS library (AID 1159586). The conditions noted are these: recombinant PfPK6, Kinase-Glo ATP depletion luminescence.
The target of test [7] is Protein kinase 7 (PK7), Plasmodium falciparum 3D7 (PF3D7_0213400) (UniProt Q7YTF7). As to the kind of experiment: inhibition of Plasmodium PK7 catalytic activity – biochemical, TCAMS antimalarial set, Kinase-Glo luminescence (AID 1159587). The conditions noted are these: recombinant PfPK7, Kinase-Glo ATP depletion luminescence.
Protein kinase 7 (PK7), Plasmodium falciparum 3D7 (PF3D7_0213400), sequence (Q7YTF7 1-343): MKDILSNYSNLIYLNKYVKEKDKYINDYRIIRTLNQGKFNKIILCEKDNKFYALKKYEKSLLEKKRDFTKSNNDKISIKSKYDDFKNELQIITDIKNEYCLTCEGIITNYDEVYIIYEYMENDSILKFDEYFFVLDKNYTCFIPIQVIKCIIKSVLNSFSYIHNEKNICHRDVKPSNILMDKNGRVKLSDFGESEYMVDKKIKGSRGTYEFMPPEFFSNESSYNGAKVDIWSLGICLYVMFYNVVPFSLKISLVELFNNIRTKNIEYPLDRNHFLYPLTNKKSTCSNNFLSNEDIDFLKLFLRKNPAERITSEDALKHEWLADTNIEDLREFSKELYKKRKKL
In test [8] the target is Calcium-dependent protein kinase 4 (Plasmodium falciparum (isolate 3D7)) (UniProt Q8IBS5). The test is described as follows: PfCDPK4 kinase inhibitors, biochemical, TCAMS library (AID 1159588; cut-off not given, nearly all actives have IC50 up to about 0.91 µM). The conditions noted are these: recombinant PfCDPK4, Kinase-Glo ATP depletion luminescence.
Calcium-dependent protein kinase 4 (Plasmodium falciparum (isolate 3D7)), sequence (Q8IBS5 whole entry, looked up): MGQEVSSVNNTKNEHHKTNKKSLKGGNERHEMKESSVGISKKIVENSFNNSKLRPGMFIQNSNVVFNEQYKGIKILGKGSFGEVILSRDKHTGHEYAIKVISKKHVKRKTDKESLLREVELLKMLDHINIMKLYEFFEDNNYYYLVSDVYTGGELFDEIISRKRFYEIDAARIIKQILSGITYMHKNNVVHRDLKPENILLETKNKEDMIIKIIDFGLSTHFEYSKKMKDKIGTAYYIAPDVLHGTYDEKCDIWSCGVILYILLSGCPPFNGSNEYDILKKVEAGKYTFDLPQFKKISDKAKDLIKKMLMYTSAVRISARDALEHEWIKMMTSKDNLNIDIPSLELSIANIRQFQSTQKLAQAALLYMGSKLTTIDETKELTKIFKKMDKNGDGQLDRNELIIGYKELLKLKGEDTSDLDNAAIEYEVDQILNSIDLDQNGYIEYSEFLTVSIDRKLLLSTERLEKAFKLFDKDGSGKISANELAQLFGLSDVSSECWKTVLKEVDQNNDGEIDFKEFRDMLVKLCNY

A number with no mark means an inactive call. For some of these results: Entries with a potency or affinity are not part of this list. Active and inactive are the calls of the source. Unless noted, how the calls were made is not given here.

For orientation: inhibition means the change of the read-out against control, counted positive when it falls.

Plasmodium falciparum protein kinase 6 (PK6, PF3D7_1337100), sequence (Q8IDW1 1-305): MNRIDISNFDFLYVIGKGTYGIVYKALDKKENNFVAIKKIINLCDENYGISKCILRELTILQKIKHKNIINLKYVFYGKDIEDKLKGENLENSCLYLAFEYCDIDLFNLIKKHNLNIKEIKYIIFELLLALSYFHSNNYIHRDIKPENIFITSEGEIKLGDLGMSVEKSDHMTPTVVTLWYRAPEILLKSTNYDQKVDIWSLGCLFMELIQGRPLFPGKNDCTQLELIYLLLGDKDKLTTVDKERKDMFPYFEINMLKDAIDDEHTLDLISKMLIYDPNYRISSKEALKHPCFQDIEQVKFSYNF

As to `O=C(NC1CCCCCC1)[C@@H]1CCCN1C(=O)c1ccc(O)c(-c2ccc(Cl)c(Cl)c2)c1`, the growth inhibition in test [1] is 98% (active); in test [4] it was 99% (active). The inhibition is -2% in test [2] and -7% in test [3]. For the same compound, the outcome in test [5], in test [6], in test [7] and in test [8] was inactive.

For `CCCOc1ccccc1-c1nc2[nH]c3c(c2c(=O)[nH]1)CCN(C)C3`, the growth inhibition in test [1] is 70% (active); in test [4], 87% (active). Further, the inhibition in test [2] is 8%; in test [3], -6%. Moreover, the outcome in test [5], in test [6], in test [7] and in test [8] was inactive.

Consider `CC(=O)c1cccc(NC(=O)NC2CCN(CCCCCNC(=O)/C=C/c3ccc(Cl)c(Cl)c3)CC2)c1`, for which the growth inhibition was 1% in test [1] and 94% (active) in test [4]. In addition, the inhibition in test [2] is 7%; in test [3], 1%. In addition, the outcome in test [5], in test [6], in test [7] and in test [8] was inactive.

For the compound `COc1cccc2cc(C(=O)N[C@@H](CC(C)C)C(=O)N[C@H](/C=N/NC(=O)OC(C)(C)C)Cc3ccccc3)oc12`, the values for the growth inhibition in test [1] and in test [4] were 88% (active) and 99% (active), respectively. Further, the inhibition in test [2] is 11%; in test [3], 0%. In addition, the outcome in test [5], in test [6], in test [7] and in test [8] was inactive.

As for `Cc1cc(Nc2ccccc2)nc(Nc2ccccc2C)n1`, the results for the growth inhibition in test [1] and in test [4] were 27% and 85% (active), respectively. Further, the inhibition in test [2] is 8%; in test [3], 5%. The outcome in test [5], in test [6], in test [7] and in test [8] was inactive.

For the compound `CS(=O)(=O)c1ccc2nc(-c3cc(-c4cccc(F)c4)cnc3N)[nH]c2c1`, the growth inhibition is 71% (active) in test [1] and 102% (active) in test [4]. Moreover, the inhibition was 33% in test [2] and 4% in test [3]. Besides, the result in test [5], in test [6], in test [7] and in test [8] was inactive.

Consider `COc1cccc(OC)c1CN1CCC(N(C)CCCCCCCCCN2CCC(OC(=O)Nc3ccccc3-c3ccccc3)CC2)CC1`, for which the growth inhibition in test [1] and in test [4] was 98% (active) in each case. For the same compound, the inhibition is 100% (active) in test [2] and -1% in test [3]. The outcome in test [5], in test [6], in test [7] and in test [8] was inactive.

With `NC(=O)c1cnc2ccc(-c3cncs3)cc2c1Nc1ccc(F)c(Cl)c1`, the growth inhibition was 99% (active) in test [1] and 97% (active) in test [4]. Also, the inhibition was 3% in test [2] and 6% in test [3]. Also, the outcome in test [5], in test [6], in test [7] and in test [8] was inactive.

For the compound `Cc1ccc2c(c1)nc(N)n2C[C@H](O)c1ccccc1`, the growth inhibition in test [1] was 74% (active); in test [4], 100% (active). Moreover, the inhibition in test [2] was -3%; in test [3], 7%. For the same compound, the outcome in test [5], in test [6], in test [7] and in test [8] was inactive.

With `O=C1CC(C(=O)Nc2cccc(-c3cccc(-c4nc5ccccc5[nH]4)c3)c2)c2ccccc2N1` (stereo not given), the growth inhibition in test [1] was 32%; in test [4], 84% (active). For the same compound, the inhibition in test [2] was 0%; in test [3], 1%. The result in test [5], in test [6], in test [7] and in test [8] was inactive.

As for `CCOC(=O)c1ccc(Nc2cc(Nc3ccc(C(=O)OCC)cc3)nc(C)n2)cc1`, the growth inhibition in test [1] is 33%; in test [4] it was 99% (active). Also, the inhibition in test [2] and in test [3] was 4% in each case. Moreover, the outcome in test [5], in test [6], in test [7] and in test [8] was inactive.

Take `CN(C)c1ccc(C=CC(=O)NC(=O)c2ccccc2O)cc1`: the results for the growth inhibition in test [1] and in test [4] were 97% (active) and 92% (active), respectively. The inhibition was 6% in test [2] and -1% in test [3]. The result in test [5], in test [6], in test [7] and in test [8] was inactive.

For the compound `O=C(c1ccc(Cl)cc1)C1CCCN(C2CCN(CCc3ccccc3)CC2)C1` (stereo not given), the growth inhibition in test [1] was 51% (active); in test [4] it was 96% (active). Besides, the inhibition in test [2] was 37%; in test [3], 1%. Further, the outcome in test [5], in test [6], in test [7] and in test [8] was inactive.

On to `CO/C(=C\C=C\c1cc2cc(Cl)c(Cl)cc2[nH]1)C(=O)NC1C[C@H]2CCC[C@@H](C1)N2C` (stereo not given in full), for which the growth inhibition in test [1] is 51% (active); in test [4], 93% (active). Further, the inhibition in test [2] was 42%; in test [3] it was -2%. Further, the result in test [5], in test [6], in test [7] and in test [8] was inactive.

As to `Cc1cc(-c2cc(Cl)ccc2Cl)no1`, the growth inhibition was 97% (active) in test [1] and 96% (active) in test [4]. In addition, the inhibition in test [2] was 36%; in test [3] it was -8%. In addition, the result in test [5], in test [6], in test [7] and in test [8] was inactive.

Consider `COc1ccc(NC(=O)/C=C/c2ccc(Cl)c(Cl)c2)cc1N1CCN(C)CC1`, for which the growth inhibition in test [1] was 20%; in test [4], 90% (active). Besides, the inhibition in test [2] is 23%; in test [3], -3%. Besides, the result in test [5], in test [6], in test [7] and in test [8] was inactive.

Take `CCC1CCCCN1S(=O)(=O)c1ccc(OC)c(N2CCN(C(=O)C(Cl)(Cl)Cl)CC2)c1` (stereo not given): the growth inhibition is 29% in test [1] and 89% (active) in test [4]. In addition, the inhibition was 9% in test [2] and 5% in test [3]. The result in test [5], in test [6], in test [7] and in test [8] was inactive.

For the compound `COc1ccc2nc(-c3ccc(C(=O)NCCCN4CCN(c5cc(Cl)ccc5OC)CC4)cc3)[nH]c2c1`, the growth inhibition in test [1] was 53% (active); in test [4] it was 97% (active). Besides, the inhibition in test [2] is -2%; in test [3], 1%. The result in test [5], in test [6], in test [7] and in test [8] was inactive.

In the case of `Oc1ccc(CCNc2nc(NCCCOc3cccc(CN4CCCCC4)c3Cl)nc(N3CCNCC3)n2)cc1`, the figures for the growth inhibition in test [1] and in test [4] were 22% and 102% (active), respectively. Also, the inhibition was 26% in test [2] and 5% in test [3]. Further, the result in test [5], in test [6], in test [7] and in test [8] was inactive.

As to `CCCC(=O)c1cnc2c(OCCCc3cnc[nH]3)cccc2c1Nc1c(C)cccc1C`, the growth inhibition is 14% in test [1] and 98% (active) in test [4]. The inhibition in test [2] was 20%; in test [3], 3%. The outcome in test [5], in test [6], in test [7] and in test [8] was inactive.
